Experimental data reported in PubChem BioAssay.
Where “and” joins values, the source holds several entries; their conditions need not be identical. Equal entries are not always repeated. Records with an inconclusive call do not appear. Where a structure was tested more than once in an assay, its records may differ in their call. Calls of active or inactive are those of the source.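 Rule for the calls, unless noted: active = compounds whose cell count with miR-34 switched on is under 0.7 times the count with it off; inactive = the rest.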

Experiments:
[1] = liver-stage malaria parasite growth inhibition, primary screen, cell-based, HepG2, luciferase luminescence, HepG2 viability (AID 624349; in the data active = parasite load remaining mostly below about 12%, no sharp cut-off; inactive = mostly above about 10%;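 note: 100% = mean of DMSO negative control wells on the same plate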); conditions: P. berghei liver stage in HepG2, luciferase luminescence, concentration not given here; parasite load remaining: stronger effect = lower value; viability: measured here: HepG2 viability without parasites
[2] = sensitizers of A549 cells to miR-34 induction, primary screen, imaging, A549 dox-inducible miR-34, nuclei and caspase counts (AID 1347080); conditions: A549 miR-34 inducible, Hoechst nuclei count, 48 h
[3] = survival rescue of mitochondrial mutant cells in low glucose, primary screen, MELAS cybrids, Rieske KO mouse fibroblasts, CellTiter-Glo (AID 1508586;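 active = mean z-score across replicates of 1.96 or higher in either the MELAS or the Rieske mutant cell line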;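 note: z relative to plate mean and SD of compound and empty wells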)
[4] = viability rescue of complex I mutant cybrids, primary screen, cell-based, galactose medium, ATP luminescence (AID 1645843;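 active = z-score of at least 1.8 in each of two replicates, scored against plate mean and spread of sample wells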;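 note: positive z means more ATP and so rescue of galactose-driven cybrid death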); conditions: complex I mutant cybrid cells, 72 h, stronger effect = higher value
[5] = hESC survival regulators, cell-based (AID 493140; call rule not given here;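 note: cells exposed to compounds for four days before counting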); conditions: human embryonic stem cell survival screen; stronger effect = higher value
[6] = molecular target: ATP-dependent translocase ABCB1 (Homo sapiens) (UniProt P08183); assay: MDR1 (ABCB1) efflux transporter inhibition, cell-based (AID 377; in the data active = fluorescence slope change above about 50%); conditions: MDR1-expressing cells, fluorescent substrate accumulation slope; stronger effect = higher value; concentration not given here
Sequence of ATP-dependent translocase ABCB1 (Homo sapiens) (P08183 whole entry, looked up): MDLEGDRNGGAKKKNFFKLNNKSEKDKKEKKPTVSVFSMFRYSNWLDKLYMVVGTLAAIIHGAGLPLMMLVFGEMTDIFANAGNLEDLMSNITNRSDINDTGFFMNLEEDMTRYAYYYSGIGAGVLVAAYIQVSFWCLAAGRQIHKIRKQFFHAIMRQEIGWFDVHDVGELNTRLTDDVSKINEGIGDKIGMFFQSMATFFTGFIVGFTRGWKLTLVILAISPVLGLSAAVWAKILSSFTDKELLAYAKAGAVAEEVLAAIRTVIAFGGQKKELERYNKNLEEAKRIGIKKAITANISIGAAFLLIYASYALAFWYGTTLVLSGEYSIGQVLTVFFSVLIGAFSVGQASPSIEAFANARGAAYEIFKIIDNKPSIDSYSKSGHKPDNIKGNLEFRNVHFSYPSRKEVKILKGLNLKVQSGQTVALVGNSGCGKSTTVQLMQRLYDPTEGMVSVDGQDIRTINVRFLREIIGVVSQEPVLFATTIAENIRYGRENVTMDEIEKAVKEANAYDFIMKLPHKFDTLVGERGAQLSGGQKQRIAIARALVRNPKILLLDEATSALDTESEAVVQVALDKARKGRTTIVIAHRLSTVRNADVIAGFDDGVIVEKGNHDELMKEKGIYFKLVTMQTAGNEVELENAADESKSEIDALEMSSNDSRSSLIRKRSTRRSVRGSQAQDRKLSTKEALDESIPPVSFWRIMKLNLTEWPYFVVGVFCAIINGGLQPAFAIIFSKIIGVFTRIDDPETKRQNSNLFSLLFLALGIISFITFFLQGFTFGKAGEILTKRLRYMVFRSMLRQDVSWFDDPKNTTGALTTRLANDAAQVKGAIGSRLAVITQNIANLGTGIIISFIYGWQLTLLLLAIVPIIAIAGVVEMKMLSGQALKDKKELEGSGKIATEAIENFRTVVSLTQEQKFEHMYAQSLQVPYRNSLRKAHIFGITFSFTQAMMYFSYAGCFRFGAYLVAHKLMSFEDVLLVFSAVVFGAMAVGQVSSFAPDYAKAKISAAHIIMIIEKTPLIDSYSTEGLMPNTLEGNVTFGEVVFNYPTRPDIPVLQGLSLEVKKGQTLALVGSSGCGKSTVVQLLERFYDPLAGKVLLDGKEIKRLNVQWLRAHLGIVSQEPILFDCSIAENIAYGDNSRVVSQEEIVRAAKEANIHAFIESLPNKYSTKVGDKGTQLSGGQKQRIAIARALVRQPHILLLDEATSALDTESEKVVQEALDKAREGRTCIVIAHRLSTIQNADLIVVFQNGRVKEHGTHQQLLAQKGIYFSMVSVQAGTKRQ

[7] = circadian clock period modulators, cell-based, LOPAC library, luminescence reporter (AID 2774; call rule not given here;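 note: values are relative to mean of DMSO wells on each plate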); conditions: circadian reporter cells, at 7 µM, actives lie on both sides
[8] = tested on: Hepatitis C virus NS3 helicase; assay: HCV NS3 helicase inhibitors, primary screen, biochemical, fluorescence polarization, LOPAC1280 library (AID 687035; in the data active = inhibition above about 37%); conditions: Purified HCV NS3 helicase, Cy5-dT15 ssDNA binding fluorescence polarization; stronger effect = higher value; concentration not given here
[9] = Cy5 fluorescence quenching or enhancement artefacts, artefact control for HCV NS3 helicase inhibitor project, biochemical, LOPAC1280 (AID 687037; call rule not given here); conditions: Cy5-DNA-NS3h complex fluorescence interference counterscreen
[10] = stronger effect = lower value, cell number ratio, induced over uninduced
[11] = measured here: relative caspase fold change +Dox/-Dox
[12] = measured here: total cells with miR-34 induction, stronger effect = lower value
[13] = measured here: total cells without miR-34 induction
[14] = MELAS cybrid survival, CellTiter-Glo 48 h, stronger effect = higher value
[15] = Rieske KO mouse fibroblast survival, CellTiter-Glo 72 h

C=C(C)[C@@H]1C2C(=O)O[C@H]1[C@H]1OC(=O)[C@@]34OC3C[C@]2(O)[C@@]14C (some centres not stated)
parasite load remaining [1]: 103% (inactive) | viability [1]: 99.2% | fold change [2, 10]: 0.887 (inactive) | fold change [2, 11]: 0.911 | cell count [2, 12]: 8720 | cell count [2, 13]: 9830 | z-score [3, 14]: 0.399 (inactive) | z-score [3, 15]: 0.218

Oc1ccc2c3c1OC1C(O)CC[C@@]4(O)C(C2)N(CC2CCC2)CC[C@]314 (some centres not stated)
fold change ([2]; stronger effect = lower value): 0.877 (inactive) | fold change [2, 11]: 1.82 | cell count [2, 12]: 8530 | cell count [2, 13]: 9720 | z-score [4]: 0.8 (inactive)

C[N+]1(C)C2CC[C@H]1CC(OC(=O)C(CO)c1ccccc1)C2 (some centres not stated)
parasite load remaining [1]: 93.5% (inactive) | viability [1]: 105% | fold change [2, 10]: 0.955 (inactive) | fold change [2, 11]: 1.32 | cell count [2, 12]: 8910 | cell count [2, 13]: 9340 | z-score [3, 14]: 0.0273 (inactive) | z-score [3, 15]: -0.854

C[C@]12CC[C@@H](O)C[C@@H]1CC[C@@H]1[C@@H]2CC[C@]2(C)C(=O)CC[C@@H]12
survival [5]: 13.1 (inactive) | parasite load remaining [1]: 90.4% (inactive) and 71.8% (inactive) | viability [1]: 90.3% and 79.5% | fold change ([2]; stronger effect = lower value): 0.869 (inactive) | fold change [2, 11]: 1.48 | cell count [2, 12]: 8170 | cell count [2, 13]: 9410 | z-score [3, 14]: 0.119 (inactive) | z-score [3, 15]: -0.286

C[N+]1([O-])[C@@H]2CC(OC(=O)[C@H](CO)c3ccccc3)C[C@H]1[C@@H]1O[C@@H]12 (some centres not stated)
fluorescence slope change [6]: 76.2% (active) | survival [5]: 10.4 (inactive) | parasite load remaining [1]: 3.97% (inactive) and 96.4% (inactive) | viability [1]: 30.6% and 90.4% | fold change [2, 10]: 0.882 (inactive) | fold change [2, 11]: 1.03 | cell count [2, 12]: 8380 | cell count [2, 13]: 9510 | z-score [3, 14]: -1.22 (inactive) | z-score [3, 15]: -0.531

CN1CCC(c2ccc(F)cc2)C(COc2ccc3c(c2)OCO3)C1 (configuration not stated)
fold change [2, 10]: 0.906 (inactive) | fold change [2, 11]: 1.59 | cell count [2, 12]: 7350 | cell count [2, 13]: 8110 | z-score [4]: -1.4 (inactive)

CN[C@@H]1[C@@H](O)[C@@H](O[C@@H]2[C@@H](O)[C@H](O[C@H]3O[C@H]([C@@H](C)NC)CC[C@H]3N)[C@@H](N)C[C@H]2N)OC[C@]1(C)O
parasite load remaining [1]: 20.1% (inactive) | viability [1]: 64.5% | fold change ([2]; stronger effect = lower value): 0.872 (inactive) | fold change [2, 11]: 1.03 | cell count [2, 12]: 10000 | cell count [2, 13]: 11500 | z-score [3, 14]: 0.508 (inactive) | z-score [3, 15]: 0.179

C[C@]12CCC(=O)C=C1CC[C@@H]1[C@@H]2C(=O)C[C@]2(C)C(=O)CC[C@@H]12
survival [5]: 4.17 (inactive) | parasite load remaining [1]: 81.1% (inactive) | viability [1]: 96.5% | fold change ([2]; stronger effect = lower value): 0.907 (inactive) | fold change [2, 11]: 0.858 | cell count [2, 12]: 9500 | cell count [2, 13]: 10500 | z-score [3, 14]: 0.15 (inactive) | z-score [3, 15]: -0.446

COc1cccc([C@@]2(O)CCCCC2CN(C)C)c1 (some centres not stated)
fold change ([2]; stronger effect = lower value): 0.881 (inactive) | fold change [2, 11]: 1.09 | cell count [2, 12]: 9920 | cell count [2, 13]: 11300 | z-score [4]: 0.56 (inactive)

Oc1cc2c(cc1O)C1c3ccccc3CNC1CC2 (configuration not stated)
fold change [2, 10]: 0.881 (inactive) | fold change [2, 11]: 2.62 | cell count [2, 12]: 9630 | cell count [2, 13]: 10900 | z-score [4]: -1.86 (inactive)

CN1[C@@H]2CC[C@H]1CC(OC(=O)C1C=Nc3ccccc31)C2 (some centres not stated)
parasite load remaining [1]: 130% (inactive) | viability [1]: 98.7% | fold change [2, 10]: 0.853 (inactive) and 0.904 (inactive) | fold change [2, 11]: 1.46 and 2.72 | cell count [2, 12]: 8760 and 8980 | cell count [2, 13]: 10300 and 9930 | z-score [3, 14]: 2.22 (active) and 0.522 (inactive) | z-score [3, 15]: -0.387 and 0.113

C[C@]12CC(=CO)C(=O)CC1CCC1C2CC[C@@]2(C)C1CC[C@]2(C)O (some centres not stated)
fold change ([2]; stronger effect = lower value): 0.96 (inactive) | fold change [2, 11]: 2.87 | cell count [2, 12]: 9400 | cell count [2, 13]: 9790 | z-score [4]: -1.14 (inactive)

CC(=O)OCC(=O)[C@H]1CC[C@H]2[C@@H]3CC[C@H]4C[C@H](O)CC[C@]4(C)[C@H]3C(=O)C[C@]12C
survival [5]: 32.2 (inactive) | parasite load remaining [1]: 133% (inactive) | viability [1]: 77.5% | fold change ([2]; stronger effect = lower value): 0.969 (inactive) | fold change [2, 11]: 0.588 | cell count [2, 12]: 8940 | cell count [2, 13]: 9230 | z-score [3, 14]: -0.0226 (inactive) | z-score [3, 15]: 0.294

CCN1C[C@@]2(COC)C3[C@@H](OC)[C@H]4[C@@H]1[C@@]3(C1C[C@@]3(O)[C@H](OC(=O)c5ccccc5)C1[C@]4(OC(C)=O)[C@@H](O)[C@H]3OC)[C@@H](OC)C[C@H]2O (some centres not stated)
survival [5]: 3.83 (inactive) | parasite load remaining [1]: 56% (inactive) and 73.1% (inactive) | viability [1]: 104% and 80.1% | fold change ([2]; stronger effect = lower value): 0.874 (inactive) | fold change [2, 11]: 1.14 | cell count [2, 12]: 8650 | cell count [2, 13]: 9900

C[C@@H]1NCCc2cc(O)c(O)cc21
fluorescence slope change [6]: -10.9% (inactive) | survival [5]: 6 (inactive) | parasite load remaining [1]: 75.9% (inactive) and 47.5% (inactive) | viability [1]: 120% and 73.8% | fold change [2, 10]: 0.841 (inactive) | fold change [2, 11]: 1.51 | cell count [2, 12]: 8760 | cell count [2, 13]: 10400

CC(C)CC(NP(=O)(O)O[C@@H]1O[C@@H](C)[C@H](O)[C@@H](O)[C@H]1O)C(=O)NC(Cc1c[nH]c2ccccc12)C(=O)O (some centres not stated)
period change [7]: 0.015 h (inactive) | inhibition [8]: -2% (inactive) | fluorescence ratio (interference) [9]: 1 (inactive) | fold change ([2]; stronger effect = lower value): 0.965 (inactive) | fold change [2, 11]: 0.942 | cell count [2, 12]: 10500 | cell count [2, 13]: 10900 | z-score [4]: 0.455 (inactive)

C/C=C1/C[C@@H](C)[C@](O)(CO)C(=O)OCC2=CCN3CC[C@@H](OC1=O)[C@@H]23
fluorescence slope change [6]: 18.1% (inactive) | survival [5]: 3.83 (inactive) | parasite load remaining [1]: 209% (inactive) and 79.8% (inactive) | viability [1]: 107% and 75% | fold change ([2]; stronger effect = lower value): 0.877 (inactive) | fold change [2, 11]: 2.22 | cell count [2, 12]: 8650 | cell count [2, 13]: 9870

CCCCC/C=C\C/C=C\C/C=C\C/C=C\CCCC(=O)N[C@H](C)CO
survival [5]: 87.2 (inactive) | fold change ([2]; stronger effect = lower value): 0.941 (inactive) and 1.01 (inactive) | fold change [2, 11]: 0.931 and 0.764 | cell count [2, 12]: 5390 and 6000 | cell count [2, 13]: 5730 and 5950

COC1=C[C@@H]2C3=C([C@@H]2C1=O)[C@@H](NC(C)=O)CCc1cc(OC)c(OC)c(OC)c13
fluorescence slope change [6]: 70.2% (active) | parasite load remaining [1]: 62.8% (inactive) | viability [1]: 107% | fold change [2, 10]: 0.865 (inactive) | fold change [2, 11]: 1.41 | cell count [2, 12]: 9450 | cell count [2, 13]: 10900

CCCCCCCCCCCCCCCCOC[C@@H](O)COP(=O)([O-])OCC[N+](C)(C)C
survival [5]: 114 (inactive) | fold change ([2]; stronger effect = lower value): 0.982 (inactive) and 0.938 (inactive) | fold change [2, 11]: 1.56 and 0.831 | cell count [2, 12]: 5950 and 5610 | cell count [2, 13]: 6060 and 5980
